The first assay has as its target Tyrosine-protein kinase Fes/Fps (Homo sapiens) (UniProt P07332). Particulars: at 1 µM.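 Further: mean inhibition of FES from the GSK PKIS kinase inhibitor screening set, assayed by Nanosyn.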
Chain of Fibroblast growth factor receptor 1 (Homo sapiens) (P11362 22-822 limits assumed): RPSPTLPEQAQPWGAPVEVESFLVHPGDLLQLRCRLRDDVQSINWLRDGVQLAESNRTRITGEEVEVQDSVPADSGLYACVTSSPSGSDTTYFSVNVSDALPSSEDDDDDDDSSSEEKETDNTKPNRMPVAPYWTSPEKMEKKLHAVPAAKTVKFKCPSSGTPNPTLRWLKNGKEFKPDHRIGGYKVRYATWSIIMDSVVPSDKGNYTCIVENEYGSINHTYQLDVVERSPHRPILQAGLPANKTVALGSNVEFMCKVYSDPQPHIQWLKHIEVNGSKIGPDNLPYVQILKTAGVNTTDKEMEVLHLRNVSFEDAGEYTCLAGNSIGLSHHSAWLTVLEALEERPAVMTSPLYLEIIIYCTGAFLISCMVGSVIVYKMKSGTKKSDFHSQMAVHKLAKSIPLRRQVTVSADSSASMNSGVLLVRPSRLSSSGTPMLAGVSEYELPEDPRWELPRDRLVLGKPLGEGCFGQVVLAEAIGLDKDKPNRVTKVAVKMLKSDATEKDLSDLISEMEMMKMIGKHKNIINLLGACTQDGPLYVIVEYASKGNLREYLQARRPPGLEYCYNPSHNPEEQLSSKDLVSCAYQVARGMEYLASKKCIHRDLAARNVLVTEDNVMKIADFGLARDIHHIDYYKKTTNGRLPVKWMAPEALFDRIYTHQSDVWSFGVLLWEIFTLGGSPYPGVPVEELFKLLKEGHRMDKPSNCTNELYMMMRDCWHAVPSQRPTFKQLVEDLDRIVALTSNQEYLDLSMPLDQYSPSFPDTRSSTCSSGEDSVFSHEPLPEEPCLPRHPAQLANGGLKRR
Chain of Tyrosine-protein kinase Fes/Fps (Homo sapiens) (P07332 whole entry): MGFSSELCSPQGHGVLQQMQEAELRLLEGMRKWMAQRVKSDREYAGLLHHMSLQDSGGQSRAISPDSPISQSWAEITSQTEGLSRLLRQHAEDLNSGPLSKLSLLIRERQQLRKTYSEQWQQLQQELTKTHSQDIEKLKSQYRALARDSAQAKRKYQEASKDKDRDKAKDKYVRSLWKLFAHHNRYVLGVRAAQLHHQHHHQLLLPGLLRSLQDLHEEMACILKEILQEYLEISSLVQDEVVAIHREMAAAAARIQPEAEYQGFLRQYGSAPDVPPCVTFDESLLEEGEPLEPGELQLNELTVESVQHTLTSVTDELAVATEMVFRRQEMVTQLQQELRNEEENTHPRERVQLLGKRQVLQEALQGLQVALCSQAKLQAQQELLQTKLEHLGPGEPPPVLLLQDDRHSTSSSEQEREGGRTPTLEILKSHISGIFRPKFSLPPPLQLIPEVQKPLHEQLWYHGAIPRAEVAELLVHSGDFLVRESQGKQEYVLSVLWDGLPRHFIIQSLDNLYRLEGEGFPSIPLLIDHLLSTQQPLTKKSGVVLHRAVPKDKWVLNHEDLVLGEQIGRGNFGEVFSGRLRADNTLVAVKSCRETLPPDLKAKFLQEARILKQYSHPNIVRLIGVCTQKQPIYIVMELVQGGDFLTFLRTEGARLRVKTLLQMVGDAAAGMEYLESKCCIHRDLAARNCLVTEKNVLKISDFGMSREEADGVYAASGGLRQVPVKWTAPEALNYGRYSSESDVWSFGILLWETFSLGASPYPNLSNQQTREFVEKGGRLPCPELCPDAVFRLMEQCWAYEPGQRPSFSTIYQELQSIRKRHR
With `NS(=O)(=O)c1cccc(-c2cc3ccncc3cc2OCc2ccccc2)c1`, the inhibition (usually the change of the read-out against control, counted positive when it falls) came to 7.11%.
On to `COc1cc2ncnc(Nc3ccc4c(cnn4Cc4ccccc4)c3)c2cc1OC`, for which the inhibition was determined as 2%.
Turning to `Cc1ccc2c(c1)/C(=N/Nc1ccc(S(N)(=O)=O)cc1)C(=O)N2`, the inhibition came out at 0.85%.
On to `FC(F)(F)c1ccc(-c2nn3ncccc3c2-c2ccnc(Nc3ccc4c(c3)OCCO4)n2)cc1`, for which the inhibition was 1.22%.
With `CCCN1CCCC(c2ccc(Nc3nc(Nc4cc(F)ccc4C(N)=O)c4cc[nH]c4n3)c(OC)c2)C1` (stereo not drawn), the inhibition came out at 81.3%.
Take `COc1cccc(-n2ncc3c(N/N=C/c4ccc(C)cc4)ncnc32)c1`: the inhibition came to 10.3%.
On the same count and under the same terms, in the case of `[O-][S+]1CCN(Cc2ccc(-c3ccc4ncnc(Nc5ccc(OCc6ccccc6)c(Cl)c5)c4c3)o2)CC1` it was 1.62%; in that of `Cc1cc(Cl)cc2c1NC(=O)C2=NNc1ccc(S(N)(=O)=O)cc1`, 0.42%.
Regarding `COc1ccc(-c2nn3ncccc3c2-c2ccnc(Nc3cccc(C(F)(F)F)c3)n2)cc1`, the inhibition was 2.54%.
Consider `N#Cc1cccc(Nc2nccc(-c3cnn4ncccc34)n2)c1`, for which the inhibition turned out to be 34.3%.
Consider `Cc1ccc2c(-c3ccnc(Nc4cccc(C(F)(F)F)c4)n3)c(-c3ccccc3)nn2n1`, for which the inhibition is 5.17%.
As to `Cc1ccc(O)cc1Nc1ccnc2ccc(S(C)(=O)=O)cc12`, the inhibition worked out at 39.4%.
As to `Cc1ccc(Nc2ccnc(Nc3cccc(C(N)=O)c3)n2)cc1O`, the inhibition was determined as 10.7%.
Consider `O=C1Nc2ccc(-c3cccnc3)cc2C1=Cc1cc(Br)c(O)c(Br)c1`, for which the inhibition is 2.85%.
For the molecule `COC(=O)Nc1nc2cc(Oc3ccc(NC(=O)Nc4cccc(Br)c4)cc3)ccc2[nH]1`, the inhibition worked out at 2.25%.
As to `Cc1cc(O)cc(C)c1/C=C/c1cncc(C(=O)N(C)C)c1`, the inhibition came out at 1.31%.
For `COc1ccc2ncnc(Nc3ccc(OCc4ccccc4)cc3)c2c1`, the inhibition came out at 1.33%.
For `CS(=O)(=O)Nc1cccc(-c2ccc3c(NC(=O)C4CC4)n[nH]c3c2)c1`, the inhibition was 1.23%.
In the case of `COc1cc2ncnc(Nc3ccc(C)c(O)c3)c2cc1OC`, the inhibition came out at 3.54%.
As to `COc1cccc(-n2ncc3c(N/N=C/c4ccc(S(C)(=O)=O)cc4)ncnc32)c1`, the inhibition came to 0.07%.
Take `Cc1nc(-c2ccccc2)n2nc(NCCCN3CCOCC3)ncc12`: the inhibition was determined as 3.03%.
In the case of `Nc1nccc(C#Cc2cncnc2Nc2ccc(OCc3cccc(F)c3)c(Cl)c2)n1`, the inhibition is 4.65%.
Still for that read-out and setting: in the case of `N#Cc1c(NC(=O)c2ccccc2F)sc2c1CCCC2` it was -1.66%.
On to `CC(C)c1ccc(Nc2nccc(-c3cnn4ncccc34)n2)cc1`, for which the inhibition amounted to 25.5%.
`NS(=O)(=O)c1ccc(NC=C2C(=O)Nc3ccc4ncsc4c32)cc1`: the inhibition came out at 17.1%.
Consider `Cc1cc(-c2ccccn2)cc(C)c1/C=C/c1cncc(-c2nn[nH]n2)c1`, for which the inhibition is 5.62%.
`CN(c1ccc(NC(=O)Nc2ccc(OC(F)(F)F)cc2)cc1)c1ccnc(Nc2cccc(S(N)(=O)=O)c2)n1`: the inhibition stood at 21.8%.
As for `COc1cc(/C=N/Nc2ncnc3c2cnn3C(C)C)ccc1O`, the inhibition is 5.37%.
In the case of `NC(=O)c1cccc(Nc2nccc(Nc3cccc(F)c3)n2)c1`, the inhibition amounted to 7.67%.
In the case of `Nc1ccc(C#Cc2cncnc2Nc2ccc(OCc3cccc(F)c3)c(Cl)c2)cc1`, the inhibition stood at 2.24%.
Consider `O=C(Nc1ccc(Oc2ccc3[nH]c(NC(=O)c4ccco4)nc3c2)cc1)Nc1cc(C(F)(F)F)ccc1F`, for which the inhibition worked out at 0.11%.
Regarding `CC(C)c1ccc2c(c1)NC(=O)/C2=N/Nc1ccc(S(N)(=O)=O)cc1`, the inhibition is -0.14%.
As to `c1ccc(Cc2nc3ccc(Nc4ncnc5ccccc45)cc3[nH]2)cc1`, the inhibition stood at 3.02%.
For the molecule `CCOc1nccc2c1nc(-c1nonc1N)n2CC`, the inhibition amounted to 2.14%.

Another assay has as its target Fibroblast growth factor receptor 1 (Homo sapiens) (UniProt P11362). Particulars: at 0.1 µM.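 Further: values are reported as mean percent inhibition.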
For `NS(=O)(=O)c1cccc(-c2cc3ccncc3cc2OCc2ccccc2)c1`, the inhibition worked out at 8.63%.
The same measure, in the same setting: in the case of `COc1cc2ncnc(Nc3ccc4c(cnn4Cc4ccccc4)c3)c2cc1OC` it was -0.45%; in that of `Cc1ccc2c(c1)/C(=N/Nc1ccc(S(N)(=O)=O)cc1)C(=O)N2`, 0.1%; in that of `FC(F)(F)c1ccc(-c2nn3ncccc3c2-c2ccnc(Nc3ccc4c(c3)OCCO4)n2)cc1`, 7.55%.
The same measure, in the same setting: in the case of `CCCN1CCCC(c2ccc(Nc3nc(Nc4cc(F)ccc4C(N)=O)c4cc[nH]c4n3)c(OC)c2)C1` (stereo not drawn) it was 3.11%; in that of `COc1cccc(-n2ncc3c(N/N=C/c4ccc(C)cc4)ncnc32)c1`, 4.11%.
As for `[O-][S+]1CCN(Cc2ccc(-c3ccc4ncnc(Nc5ccc(OCc6ccccc6)c(Cl)c5)c4c3)o2)CC1`, the inhibition is -2.69%.
As to `Cc1cc(Cl)cc2c1NC(=O)C2=NNc1ccc(S(N)(=O)=O)cc1`, the inhibition is 3.14%.
On the same count and under the same terms, in the case of `COc1ccc(-c2nn3ncccc3c2-c2ccnc(Nc3cccc(C(F)(F)F)c3)n2)cc1` it was 1.38%; in that of `N#Cc1cccc(Nc2nccc(-c3cnn4ncccc34)n2)c1`, 4.73%.
On the same count and under the same terms, in the case of `Cc1ccc2c(-c3ccnc(Nc4cccc(C(F)(F)F)c4)n3)c(-c3ccccc3)nn2n1` it was 5.59%; in that of `Cc1ccc(O)cc1Nc1ccnc2ccc(S(C)(=O)=O)cc12`, 7.68%; in that of `Cc1ccc(Nc2ccnc(Nc3cccc(C(N)=O)c3)n2)cc1O`, 4.6%.
Turning to `O=C1Nc2ccc(-c3cccnc3)cc2C1=Cc1cc(Br)c(O)c(Br)c1`, the inhibition amounted to 4.47%.
Regarding `COC(=O)Nc1nc2cc(Oc3ccc(NC(=O)Nc4cccc(Br)c4)cc3)ccc2[nH]1`, the inhibition was determined as 3.32%.
For `Cc1cc(O)cc(C)c1/C=C/c1cncc(C(=O)N(C)C)c1`, the inhibition turned out to be 1.31%.
`COc1ccc2ncnc(Nc3ccc(OCc4ccccc4)cc3)c2c1`: the inhibition was determined as 1.89%.
Regarding `CS(=O)(=O)Nc1cccc(-c2ccc3c(NC(=O)C4CC4)n[nH]c3c2)c1`, the inhibition is -6.27%.
Still for that read-out and setting: in the case of `COc1cc2ncnc(Nc3ccc(C)c(O)c3)c2cc1OC` it was 4.9%.
Take `COc1cccc(-n2ncc3c(N/N=C/c4ccc(S(C)(=O)=O)cc4)ncnc32)c1`: the inhibition turned out to be 3.99%.
In the case of `Cc1nc(-c2ccccc2)n2nc(NCCCN3CCOCC3)ncc12`, the inhibition is -1.62%.
Same read-out and setting: in the case of `Nc1nccc(C#Cc2cncnc2Nc2ccc(OCc3cccc(F)c3)c(Cl)c2)n1` it was 5.53%; in that of `N#Cc1c(NC(=O)c2ccccc2F)sc2c1CCCC2`, -6.27%.
On to `CC(C)c1ccc(Nc2nccc(-c3cnn4ncccc34)n2)cc1`, for which the inhibition was 4.84%.
On the same count and under the same terms, in the case of `NS(=O)(=O)c1ccc(NC=C2C(=O)Nc3ccc4ncsc4c32)cc1` it was 13.4%; in that of `Cc1cc(-c2ccccn2)cc(C)c1/C=C/c1cncc(-c2nn[nH]n2)c1`, 1.35%; in that of `CN(c1ccc(NC(=O)Nc2ccc(OC(F)(F)F)cc2)cc1)c1ccnc(Nc2cccc(S(N)(=O)=O)c2)n1`, 2.49%.
In the case of `COc1cc(/C=N/Nc2ncnc3c2cnn3C(C)C)ccc1O`, the inhibition is -0.65%.
As to `NC(=O)c1cccc(Nc2nccc(Nc3cccc(F)c3)n2)c1`, the inhibition came to 9.63%.
Still for that read-out and setting: in the case of `Nc1ccc(C#Cc2cncnc2Nc2ccc(OCc3cccc(F)c3)c(Cl)c2)cc1` it was 2.53%.
As for `O=C(Nc1ccc(Oc2ccc3[nH]c(NC(=O)c4ccco4)nc3c2)cc1)Nc1cc(C(F)(F)F)ccc1F`, the inhibition is -3.4%.
On the same count and under the same terms, in the case of `CC(C)c1ccc2c(c1)NC(=O)/C2=N/Nc1ccc(S(N)(=O)=O)cc1` it was 3.46%; in that of `c1ccc(Cc2nc3ccc(Nc4ncnc5ccccc45)cc3[nH]2)cc1`, 2.15%; in that of `CCOc1nccc2c1nc(-c1nonc1N)n2CC`, 4.54%.

For the origin of these results see ChEMBL document CHEMBL1961873, “Compounds: GSK PKIS; Assays: Nanosyn kinase panel” (2012).
